According to PubChem BioAssay AID1210 (NMMLSC, 2008):
The source made the active and inactive calls.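 The calls were made as follows: active = blocks over 70% of labeled estradiol binding at 10 µM, or over a set limit at 100 nM; inactive = the rest.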

target: Estrogen receptor beta (Homo sapiens) (UniProt Q92731); experiment: ERbeta ligand binders by competition, primary screen, cell-based, Cos7 ERbeta-GFP, flow cytometry (AID 1210); conditions: fluorescent estrogen binding, at 10 µM, stronger effect = higher value;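 also: 0% = DMSO vehicle wells and 100% = complete loss of labeled estradiol signal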
Sequence (Q92731 whole entry, looked up): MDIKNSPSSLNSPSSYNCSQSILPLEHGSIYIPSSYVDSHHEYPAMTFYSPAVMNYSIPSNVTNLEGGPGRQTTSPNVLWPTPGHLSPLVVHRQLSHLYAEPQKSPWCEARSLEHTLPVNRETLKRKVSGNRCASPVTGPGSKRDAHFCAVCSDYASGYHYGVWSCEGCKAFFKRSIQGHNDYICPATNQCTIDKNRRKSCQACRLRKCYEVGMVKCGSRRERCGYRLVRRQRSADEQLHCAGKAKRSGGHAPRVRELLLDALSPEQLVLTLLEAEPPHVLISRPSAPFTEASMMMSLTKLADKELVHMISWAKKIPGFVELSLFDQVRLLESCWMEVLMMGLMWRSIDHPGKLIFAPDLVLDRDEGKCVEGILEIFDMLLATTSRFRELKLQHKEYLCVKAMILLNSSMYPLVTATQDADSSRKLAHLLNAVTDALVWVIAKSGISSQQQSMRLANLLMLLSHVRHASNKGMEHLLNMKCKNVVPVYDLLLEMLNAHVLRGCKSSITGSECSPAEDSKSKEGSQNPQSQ

| SMILES | inhibition |
| --- | --- |
| COc1ccc2[nH]c3nc(SCc4nnc(-c5ccc(C)cc5)o4)nnc3c2c1 | 49% (inactive) |
| COc1ccc2c(c1OC)C(=O)N1N=C(c3ccc(O)cc3)CC21 (stereo not drawn) | 21% (inactive) |
| COc1ccc(C(Nc2ccccn2)c2oc(CO)cc(=O)c2O)cc1 (stereo not drawn) | 75% (active) |
| COc1ccc(OC)c(C2Nc3c(Cl)ccc(C(=O)O)c3C3C=CCC32)c1 (stereo not drawn) | 0% (inactive) |
| Cc1ccc(S(=O)(=O)Cc2ccc(C(=O)O)o2)cc1 | 54% (inactive) |
| Cc1cc(O)ccc1C1(c2ccc(O)cc2C)OC(=O)c2ccccc21 | 36% (inactive) |
| O=c1oc2ccccc2cc1-c1ccc(O)cc1 | 58% (inactive) |
| COc1ccc(C2Nc3ccccc3C(=O)N2c2ccccc2)cc1COc1ccccn1 (stereo not drawn) | 18% (inactive) |
| Cc1nc2sccn2c1-c1nc(-c2cc3ccccc3o2)cs1 | 43% (inactive) |
| Cc1ccc(S(=O)(=O)NCCn2c(C)cc3ccccc32)cc1 | 23% (inactive) |
| O=C(Nc1ccccc1[N+](=O)[O-])C1=C(O)CCn2c1nc1ccccc12 | 37% (inactive) |
| O=C(Nc1cc(C(F)(F)F)ccc1N1CCOCC1)C1Cc2ccccc2CN1C(=O)c1ccco1 (stereo not drawn) | 73% (active) |
| COc1cccc(C(=O)NC2CCN(C(=O)N3c4ccccc4Sc4ccccc43)CC2)c1 | 43% (inactive) |
| COc1cc(OC)cc(C(=O)NC2CCN(C(=O)N3c4ccccc4Sc4ccccc43)CC2)c1 | 21% (inactive) |
| COC(=O)c1cc(-c2c(C)oc3cc(O)ccc3c2=O)c(C)o1 | 12% (inactive) |
| O=C(Cn1c(=O)n(Cc2ccco2)c(=O)c2c3c(sc21)CCCCC3)Nc1ccccc1 | 37% (inactive) |
| O=S(=O)(NCc1csc(-c2cccnc2)n1)c1ccc(Cl)s1 | 31% (inactive) |
| Cc1ccc(S(=O)(=O)Cc2ccc(C(=O)N3CCc4ccccc4C3)o2)cc1 | 43% (inactive) |
| O=C(c1cc2sccc2n1Cc1ccccc1)N1CCc2ccccc21 | 42% (inactive) |
| Cc1ccc(C(=O)ONc2ccc(N=NC(=O)c3ccccc3O)cc2)cc1 | 58% (inactive) |

| SMILES | inhibition |
| --- | --- |
| C/C(=N\Nc1ccc([N+](=O)[O-])cc1)c1cccc(N)c1 | 14% (inactive) |
| CCOc1ccccc1C1C(C#N)=C(N)Nc2onc(-c3ccccc3)c21 (stereo not drawn) | 5% (inactive) |
| COc1ccccc1-c1nnc2sc(-c3cnccn3)nn12 | 40% (inactive) |
| O=C(NCc1ccco1)c1cc2c(s1)CSC2 | 32% (inactive) |
| Cc1ccc2occ(C3NC(C(=O)O)CS3)c(=O)c2c1 (stereo not drawn) | 62% (inactive) |
| Cc1ccccc1Nc1nnc(SCC(=O)NCc2ccco2)s1 | 26% (inactive) |
| COc1ccc(NC2=CC(c3cccc(OC)c3)N(c3ccc(OC)cc3)C2=O)cc1 (stereo not drawn) | 33% (inactive) |
| CC1=C(SCCC#N)S/C(=C2\SC(C)=C(SCCC#N)S2)S1 | 49% (inactive) |
| O=S(=O)(c1cccc(-c2cn3cccnc3n2)c1)N1CCCCCC1 | 14% (inactive) |
| O=C(CSc1nnnn1-c1ccccc1)Nc1nsc(-c2ccc(Cl)cc2)n1 | 36% (inactive) |
| COc1ccc2c(c1)C1C=CCC1C(c1cc3c(cc1Br)OCO3)N2 (stereo not drawn) | 0% (inactive) |
| O=C(O)c1cc(Cl)c2c(c1)[C@@H]1C=CC[C@@H]1[C@H](c1ccc(S(=O)(=O)N3CCOCC3)cc1)N2 | 45% (inactive) |
| CC1CCN(S(=O)(=O)c2ccc(NC(=O)Cc3cccs3)cc2)CC1 | 36% (inactive) |
| COc1ccc(C2CC(c3c(-c4ccccc4)c4cc(Cl)ccc4[nH]c3=O)=NN2S(C)(=O)=O)cc1OC (stereo not drawn) | 1% (inactive) |
| O=C(Nc1ccc(O)cc1C(=O)O)c1ccc2c(c1)C(=O)N(Cc1ccco1)C2=O | 52% (active) |
| Cc1nc2ccc(C(=O)O)cc2[nH]1 | 31% (inactive) |
| O=C(Nc1nc(-c2nc3ccccc3s2)cs1)C1COc2ccccc2O1 (stereo not drawn) | 19% (inactive) |
| CCN(CC)c1ccc(-c2nn3c(-c4ccccc4OC)nnc3s2)cc1 | 32% (inactive) |
| CN(C)CC(=O)N1c2ccccc2CCc2ccc(NC(=O)c3ccc(N)cc3)cc21 | 39% (inactive) |

same assay, conditions: fluorescent estrogen binding, ligand binding inhibition, at 0.1 µM, stronger effect = higher value

| SMILES | inhibition [%] |
| --- | --- |
| COc1ccc2[nH]c3nc(SCc4nnc(-c5ccc(C)cc5)o4)nnc3c2c1 | 18 |
| COc1ccc2c(c1OC)C(=O)N1N=C(c3ccc(O)cc3)CC21 (stereo not drawn) | 39 |
| COc1ccc(C(Nc2ccccn2)c2oc(CO)cc(=O)c2O)cc1 (stereo not drawn) | 40 |
| COc1ccc(OC)c(C2Nc3c(Cl)ccc(C(=O)O)c3C3C=CCC32)c1 (stereo not drawn) | 52 |
| Cc1ccc(S(=O)(=O)Cc2ccc(C(=O)O)o2)cc1 | 27 |
| Cc1cc(O)ccc1C1(c2ccc(O)cc2C)OC(=O)c2ccccc21 | 10 |
| O=c1oc2ccccc2cc1-c1ccc(O)cc1 | 3 |
| COc1ccc(C2Nc3ccccc3C(=O)N2c2ccccc2)cc1COc1ccccn1 (stereo not drawn) | 17 |
| Cc1nc2sccn2c1-c1nc(-c2cc3ccccc3o2)cs1 | 9 |
| Cc1ccc(S(=O)(=O)NCCn2c(C)cc3ccccc32)cc1 | 18 |
| O=C(Nc1ccccc1[N+](=O)[O-])C1=C(O)CCn2c1nc1ccccc12 | 46 |
| O=C(Nc1cc(C(F)(F)F)ccc1N1CCOCC1)C1Cc2ccccc2CN1C(=O)c1ccco1 (stereo not drawn) | 13 |
| COc1cccc(C(=O)NC2CCN(C(=O)N3c4ccccc4Sc4ccccc43)CC2)c1 | 17 |
| COc1cc(OC)cc(C(=O)NC2CCN(C(=O)N3c4ccccc4Sc4ccccc43)CC2)c1 | 16 |
| COC(=O)c1cc(-c2c(C)oc3cc(O)ccc3c2=O)c(C)o1 | 1 |
| O=C(Cn1c(=O)n(Cc2ccco2)c(=O)c2c3c(sc21)CCCCC3)Nc1ccccc1 | 39 |
| O=S(=O)(NCc1csc(-c2cccnc2)n1)c1ccc(Cl)s1 | 19 |
| Cc1ccc(S(=O)(=O)Cc2ccc(C(=O)N3CCc4ccccc4C3)o2)cc1 | 10 |
| O=C(c1cc2sccc2n1Cc1ccccc1)N1CCc2ccccc21 | 2 |
| Cc1ccc(C(=O)ONc2ccc(N=NC(=O)c3ccccc3O)cc2)cc1 | 28 |

| SMILES | inhibition [%] |
| --- | --- |
| C/C(=N\Nc1ccc([N+](=O)[O-])cc1)c1cccc(N)c1 | 24 |
| CCOc1ccccc1C1C(C#N)=C(N)Nc2onc(-c3ccccc3)c21 (stereo not drawn) | 38 |
| COc1ccccc1-c1nnc2sc(-c3cnccn3)nn12 | 17 |
| O=C(NCc1ccco1)c1cc2c(s1)CSC2 | 12 |
| Cc1ccc2occ(C3NC(C(=O)O)CS3)c(=O)c2c1 (stereo not drawn) | 27 |
| Cc1ccccc1Nc1nnc(SCC(=O)NCc2ccco2)s1 | 18 |
| COc1ccc(NC2=CC(c3cccc(OC)c3)N(c3ccc(OC)cc3)C2=O)cc1 (stereo not drawn) | 25 |
| CC1=C(SCCC#N)S/C(=C2\SC(C)=C(SCCC#N)S2)S1 | 11 |
| O=S(=O)(c1cccc(-c2cn3cccnc3n2)c1)N1CCCCCC1 | 17 |
| O=C(CSc1nnnn1-c1ccccc1)Nc1nsc(-c2ccc(Cl)cc2)n1 | 21 |
| COc1ccc2c(c1)C1C=CCC1C(c1cc3c(cc1Br)OCO3)N2 (stereo not drawn) | 41 |
| O=C(O)c1cc(Cl)c2c(c1)[C@@H]1C=CC[C@@H]1[C@H](c1ccc(S(=O)(=O)N3CCOCC3)cc1)N2 | 8 |
| CC1CCN(S(=O)(=O)c2ccc(NC(=O)Cc3cccs3)cc2)CC1 | 33 |
| COc1ccc(C2CC(c3c(-c4ccccc4)c4cc(Cl)ccc4[nH]c3=O)=NN2S(C)(=O)=O)cc1OC (stereo not drawn) | 64 |
| O=C(Nc1ccc(O)cc1C(=O)O)c1ccc2c(c1)C(=O)N(Cc1ccco1)C2=O | 72 |
| Cc1nc2ccc(C(=O)O)cc2[nH]1 | 47 |
| O=C(Nc1nc(-c2nc3ccccc3s2)cs1)C1COc2ccccc2O1 (stereo not drawn) | 2 |
| CCN(CC)c1ccc(-c2nn3c(-c4ccccc4OC)nnc3s2)cc1 | 24 |
| CN(C)CC(=O)N1c2ccccc2CCc2ccc(NC(=O)c3ccc(N)cc3)cc21 | 62 |
